Data taken from PubChem BioAssay (Tox21).
Results filed as inconclusive are left out. Calls of active or inactive are those of the source. Unless noted, calls follow the shape of the dose curve; as a rule, active = well fitted curve in the direction sought with a large enough effect in the repeat runs; inconclusive = weak or mixed curves; inactive = no such curve, though single readings can be large; an effect the other way counts as inactive or inconclusive.

Experiments:
[1] = A CellTox Green Cytotoxicity Assay to monitor cytotoxicity in HepG2 cells - 0 hour (AID 1224882); also: nearly all actives have a fitted effect of over 35% in size
Procedure, shortened: (§1)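 HepG2, 600 cells/well premixed w/ CellTox Green; 5 h settle, 37 C/5% CO2; pintool cpd add (DMSO); 37 C, 40 h; fluorescence read at 0, 8, 16, 24, 32, 40 h.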

[2] = A CellTox Green Cytotoxicity Assay to monitor cytotoxicity in HepG2 cells - 32 hour (AID 1224883); also: nearly all actives have a fitted effect of over 50% in size; also: potency is read from the fitted curve at half-maximal effect
Procedure, shortened: as §1

[3] = A CellTox Green Cytotoxicity Assay to monitor cytotoxicity in HEK293 cells - 8 hour (AID 1224884); also: nearly all actives have a fitted effect of over 35% in size
Procedure, shortened: (§2)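 Read-out: fluorescence of a cell-impermeant cyanine dye staining DNA of dead cells, proportional to cytotoxicity. HEK293, 600 cells/well with reagent, compound (23 nL DMSO) added after 5 h; reads at 0, 8, 16, 24, 32, 40 h.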

[4] = qHTS RealTime-Glo MT Cell Viability Assay in HepG2 cells - 16 hour (AID 1224885); also: nearly all actives have a fitted effect of over 50% in size
Procedure, shortened: (§3)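 Luminescence read-out: viable HepG2 cells reduce a prosubstrate to a NanoLuc substrate, giving a signal proportional to live cell number. Reads taken at 0, 8, 16, 24, 32 and 40 h of compound exposure at 37 C.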

[5] = qHTS RealTime-Glo MT Cell Viability Assay in HEK293 cells - 24 hour (AID 1224886); also: nearly all actives have a fitted effect of over 50% in size; also: potency is read from the fitted curve at half-maximal effect
Procedure, shortened: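 Nonlytic real-time viability readout: viable cells convert prosubstrate to NanoLuc substrate, giving luminescence proportional to live cell number. HEK293, 600 cells/well, compound added after 5 h, continuous culture at 37 C.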

[6] = A CellTox Green Cytotoxicity Assay to monitor cytotoxicity in HEK293 cells - 16 hour (AID 1224888); also: nearly all actives have a fitted effect of over 35% in size
Procedure, shortened: as §2

[7] = qHTS RealTime-Glo MT Cell Viability Assay in HepG2 cells - 0 hour (AID 1224889); also: nearly all actives have a fitted effect of over 50% in size; also: potency is read from the fitted curve at half-maximal effect
Procedure, shortened: as §3

[8] = qHTS assay to identify small molecule antagonists of the estrogen receptor alpha (ER-alpha) signaling pathway using the BG1 cell line in the presence of 0.1 nM 17-beta-estradiol - cell viability counter screen (AID 1259241); also: nearly all actives have a fitted effect of over 40% in size
Procedure, shortened: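 CellTiter-Fluor read (30 min, 37C) on ER-alpha/ERE-luc VM7Luc4E2 cells; 22 hr compound treatment; agonist 0.1 nM E2 final; same-well multiplex.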

[9] = qHTS assay to identify small molecule antagonists of the androgen receptor (AR) signaling pathway using the MDA cell line in the presence of 0.5 nM R1881 - cell viability counter screen (AID 1259242); also: nearly all actives have a fitted effect of over 45% in size
Procedure, shortened: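 Live-cell protease fluorescence, CellTiter-Fluor, 30 min at 37C. Cells: MDA-kb2, 3,000/well, preincubated 5 hr. Compounds plus 0.5 nM R1881 final, 16 hr, 37C, 0% CO2.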

[10] = qHTS assay to identify small molecule phospholipidosis (PLD) inducers (AID 1259344; active = well fitted curve in the direction sought with a large enough effect; an effect the other way counts as inactive or inconclusive)
Procedure, shortened: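 After 4 h attachment on collagen I, HepG2 cells were dosed with compound alongside LipidTOX Red, kept 24 h at 37 C, fixed, and imaged for lamellar phospholipid pits.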

[11] = qHTS assay to identify small molecule HDAC inhibitors (AID 1259364); also: potency is read from the fitted curve at half-maximal effect;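 also: wild-type HCT-116 cells with endogenous class I/II HDAC activity; nearly all actives have a fitted effect of over 45% in size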
Procedure, shortened: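 HCT-116 (wild type), 1,500 cells/well, overnight; compound 2 hr 37C 5% CO2; HDAC-Glo I/II reagent 30 min RT; luminescence readout.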

[12] = qHTS assay to identify small molecule HDAC inhibitors - cell viability counter screen (AID 1259365); also: nearly all actives have a fitted effect of over 50% in size; also: potency is read from the fitted curve at half-maximal effect
Procedure, shortened: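 To flag cytotoxic hits, 1,500 wild-type HCT-116 cells per well, plated the day before, receive test compounds for 2hr at 37 C before CellTiter-Glo reagent and a luminescence read.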

[13] = qHTS assay to identify small molecule agonists of the sonic hedgehog signaling (Shh) pathway - cell viability counter screen (AID 1259366); also: nearly all actives have a fitted effect of over 50% in size; also: potency is read from the fitted curve at half-maximal effect
Procedure, shortened: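 Fluorescence from CellTiter-Fluor reports live cells in this counter screen. NIH/3T3-derived Gli1-Luc reporter cells receive test compounds for 24hr at 37C; reagent goes in at 23hr.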

[14] = qHTS assay to identify small molecule antagonists of the sonic hedgehog signaling (Shh) pathway - cell viability counter screen (AID 1259367); also: nearly all actives have a fitted effect of over 55% in size; also: potency is read from the fitted curve at half-maximal effect
Procedure, shortened: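 Conditioned medium drove Shh signaling in 3T3 Gli1-Luc cells exposed to compounds at 37C and 5% CO2. Viability was determined from CellTiter-Fluor fluorescence, with reagent incubated 1 hr after 23 hr of treatment.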

[15] = qHTS assay to identify small molecule agonists of the sonic hedgehog signaling (Shh) pathway (AID 1259368; calls by dose curve;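 also: NIH/3T3-derived 3T3Gli1-Luc cells carrying a stable Gli1-driven firefly luciferase reporter; series mostly up to about 92 µM; nearly all actives have a fitted effect of over 15% in size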)
Procedure, shortened: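 Read-out: firefly luciferase luminescence from a Gli1 response element reporter stably integrated in NIH/3T3-derived 3T3Gli1-Luc cells, measured 30 min at room temperature after reagent addition. Compound exposure lasted 24 hr at 37 C, 5% CO2.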

[16] = qHTS assay to identify small molecule antagonists of the sonic hedgehog signaling (Shh) pathway (AID 1259369; calls by dose curve; also: nearly all actives have a fitted effect of over 45% in size; also: potency is read from the fitted curve at half-maximal effect)
Procedure, shortened: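 Luminescence readout: firefly Luc under Gli1 response element in 3T3Gli1-Luc cells (NIH/3T3 clone). Antagonist mode, stimulation by conditioned medium; compound exposure 24hr at 37 C, 5% CO2.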

[17] = A CellTox Green Cytotoxicity Assay to monitor cytotoxicity in HepG2 cells - 8 hour (AID 1224890); also: nearly all actives have a fitted effect of over 45% in size
Procedure, shortened: as §1

[18] = biological target: Estrogen receptor (Homo sapiens) (UniProt P03372); assay: qHTS assay to identify small molecule antagonists of the estrogen receptor alpha (ER-alpha) signaling pathway using the BG1 cell line in the presence of 0.1 nM 17-beta-estradiol (AID 1259244); also: nearly all actives have a fitted effect of over 50% in size; also: potency is read from the fitted curve at half-maximal effect
Chain of Estrogen receptor (Homo sapiens) (P03372 whole entry, looked up): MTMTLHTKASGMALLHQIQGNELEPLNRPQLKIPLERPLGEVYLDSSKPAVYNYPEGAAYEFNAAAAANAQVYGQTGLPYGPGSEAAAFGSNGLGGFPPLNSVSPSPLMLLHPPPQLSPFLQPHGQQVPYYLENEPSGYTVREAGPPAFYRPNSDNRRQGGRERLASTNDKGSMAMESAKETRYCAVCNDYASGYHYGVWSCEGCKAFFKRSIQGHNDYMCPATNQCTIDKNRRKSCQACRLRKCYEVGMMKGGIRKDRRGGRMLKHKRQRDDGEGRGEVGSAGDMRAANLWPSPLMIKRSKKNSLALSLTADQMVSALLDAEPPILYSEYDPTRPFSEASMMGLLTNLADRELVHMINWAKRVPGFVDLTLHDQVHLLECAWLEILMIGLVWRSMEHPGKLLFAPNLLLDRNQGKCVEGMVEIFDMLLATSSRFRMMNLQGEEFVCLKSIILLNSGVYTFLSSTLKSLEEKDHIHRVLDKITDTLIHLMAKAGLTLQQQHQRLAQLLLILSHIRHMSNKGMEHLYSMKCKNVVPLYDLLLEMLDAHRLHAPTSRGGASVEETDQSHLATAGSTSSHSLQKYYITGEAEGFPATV
Procedure, shortened: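 Luminescence after ONE-Glo (30 min, room temperature) measured ERE-luciferase activity in VM7Luc4E2 cells treated 22 h with compound and 0.1 nM final 17beta-estradiol as stimulator.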

[19] = qHTS RealTime-Glo MT Cell Viability Assay in HEK293 cells - 8 hour (AID 1224887); also: nearly all actives have a fitted effect of over 50% in size; also: potency is read from the fitted curve at half-maximal effect
Procedure, shortened: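 Luminescence readout at each listed time point; HEK293, 600 cells/well, RealTime-Glo MT reagent added with cells; compounds pinned (23 nL in DMSO) after 5 h at 37 C; continuous culture at 37 C.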

[20] = biological target: Androgen receptor (Homo sapiens) (UniProt P10275); assay: qHTS assay to identify small molecule antagonists of the androgen receptor (AR) signaling pathway using the MDA cell line in the presence of 0.5 nM R1881 (AID 1259243)
Chain of Androgen receptor (Homo sapiens) (P10275 whole entry, looked up): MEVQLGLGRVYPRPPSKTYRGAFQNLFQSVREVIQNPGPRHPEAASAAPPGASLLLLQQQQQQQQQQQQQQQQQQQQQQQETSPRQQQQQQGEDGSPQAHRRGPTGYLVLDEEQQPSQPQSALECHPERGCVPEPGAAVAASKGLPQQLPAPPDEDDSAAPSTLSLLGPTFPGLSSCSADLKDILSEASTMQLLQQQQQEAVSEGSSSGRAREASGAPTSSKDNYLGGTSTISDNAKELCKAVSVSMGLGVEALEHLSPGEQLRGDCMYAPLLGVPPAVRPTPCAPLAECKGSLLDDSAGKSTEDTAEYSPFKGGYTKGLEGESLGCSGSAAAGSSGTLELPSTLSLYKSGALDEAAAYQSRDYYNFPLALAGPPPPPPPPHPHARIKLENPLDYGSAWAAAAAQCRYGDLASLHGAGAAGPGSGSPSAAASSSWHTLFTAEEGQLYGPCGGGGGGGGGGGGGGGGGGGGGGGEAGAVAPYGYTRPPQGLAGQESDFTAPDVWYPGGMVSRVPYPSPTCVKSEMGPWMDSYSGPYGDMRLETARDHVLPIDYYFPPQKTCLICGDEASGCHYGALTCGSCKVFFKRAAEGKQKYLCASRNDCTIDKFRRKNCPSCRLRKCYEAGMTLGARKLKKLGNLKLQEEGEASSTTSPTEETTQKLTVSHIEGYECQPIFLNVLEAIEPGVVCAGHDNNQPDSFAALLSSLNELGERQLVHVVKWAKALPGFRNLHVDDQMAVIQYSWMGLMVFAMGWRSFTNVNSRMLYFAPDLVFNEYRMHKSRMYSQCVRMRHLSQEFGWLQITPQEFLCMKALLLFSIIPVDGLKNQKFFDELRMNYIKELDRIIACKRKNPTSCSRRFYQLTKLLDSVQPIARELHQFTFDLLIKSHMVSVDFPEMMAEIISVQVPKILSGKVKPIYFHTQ
Procedure, shortened: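 MDA-kb2, MMTV-luc (AR/GR elements); 3,000 cells/well; cpd + 0.5 nM R1881 final; 16 hr 37C, 0% CO2; ONE-Glo 30 min RT; luminescence.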

Measured: Potency

Nc1ccn([C@H]2CS[C@@H](CO)O2)c(=O)n1
not listed: [17] | [18] | [19] | [20]
inactive: all other assays above

O=C(CCS)OCC(COC(=O)CCS)(COC(=O)CCS)COC(=O)CCS
not listed: [5] | [10] | [19] | [20]
inactive: all other assays above

CNCc1ccc(NC(=O)c2c[nH]c3c2C(=O)CCC3)cc1
not listed: [5] | [10] | [16] | [18] | [19] | [20]
inactive: all other assays above

O=C(/C=C/c1ccc([N+](=O)[O-])cc1)c1ccccc1
active: [2] 21.9 µM | [5] 31 µM | [11] 8.65 µM
not listed: [8] | [9] | [10] | [16] | [19] | [20]
inactive: all other assays above

CS(=O)(=O)c1ccc([C@@H](C[C@H]2CCC(=O)C2)C(=O)Nc2cnccn2)cc1Cl
not listed: [8] | [10] | [19] | [20]
inactive: all other assays above

CCOC(=O)c1c(N)sc2c1CCN(Cc1ccccc1)C2
active: [5] 19 µM | [18] 29.8 µM | [16] 10.6 µM
not listed: [9] | [14] | [19] | [20]
inactive: all other assays above

Cc1c(C2(c3cc(Br)c(O)c(Br)c3C)OS(=O)(=O)c3ccccc32)cc(Br)c(O)c1Br
inactive: [1] | [2] | [3] | [4] | [5]
active: [7] 13.4 µM | [11] 4.2 µM | [12] 4.2 µM | [13] 9.4 µM | [14] 10.5 µM

O=c1[nH]c2cc(C(F)(F)F)c(N3CCOCC3)cc2n(CP(=O)(O)O)c1=O
not listed: [9] | [19] | [20]
inactive: all other assays above

CC(=O)C(C)=O
not listed: [2] | [6] | [10] | [15] | [17] | [18] | [20]
inactive: all other assays above

CC(C)(O)c1coc(S(=O)(=O)NC(=O)Nc2c3c(cc4c2CCC4)CCC3)c1
active: [16] 54.5 µM
not listed: [2] | [10] | [14] | [18] | [19] | [20]
inactive: all other assays above

CNS(=O)(=O)c1cc(C(=O)N2CCC(CCN3C4CCC3CC(n3c(C)nc5ccccc53)C4)(c3cccc(F)c3)CC2)c(Cl)cc1F (centres undefined)
active: [5] 4.36 µM | [19] 3.89 µM | [20] 24.3 µM | [16] 15.4 µM
not listed: [4] | [7] | [9] | [10] | [13] | [18]
inactive: all other assays above

CCCCCCC(CO)CCCC (centres undefined)
not listed: [2] | [8] | [9] | [10] | [18] | [20]
inactive: all other assays above
